# proKLK7 act: activators of human kallikrein-7 zymogen; 370,000 tested, 0.9% active; purified proKLK7, EDANS-DABCYL substrate fluorescence; 100% is mature enzyme control, 0% vehicle; AID 652039; activation, % at 7 µM; P49862;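 active means activation above the mean of all tested compounds plus 3 SD, computed per campaign excluding outliers beyond control limits, cut at about 13% in these data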
# LEDGF integ inh: blocks HIV-1 LEDGF/p75-dependent DNA integration. TR-FRET IN-LEDGF/p75 DNA integration, Eu/Cy5. inhibition, % at 3.7 µM. 370,000 tested, 0.64% active;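 active means inhibition above the screen-wide mean plus 3 SD, cut at about 13% in these data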;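 further: signal is the Cy5 over europium emission ratio at 671 and 618 nm; 0% = plate median of compound wells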
# UHRF1 MBD2 ctr: human UHRF1 methylated DNA binding inhibitors; 370,000 tested, 0.75% active; Q96T88; inhibition, % at 4.4 µM; UHRF1 binding to methylated oligo, TR-FRET; in the data active means inhibition above about 21%;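 further: UHRF1 SRA domain binding a hemimethylated CpG hairpin DNA probe; 0% = median of test compound wells and 100% = reference inhibitor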
# Rin1 Abl inh: human Rin1-Abl interaction inhibition; P00519+Q13671; TR-FRET Rin1/Abl binding, biochemical; inhibition, % at 7.35 µM; 360,000 tested, 0.4% active; in the data active means inhibition above about 5%, passing the limit was not always enough
# Neddyl block: blocks human cullin neddylation; 360,000 tested, 0.58% active; calls only at 25 µM; TR-FRET cullin neddylation, biochemical; P61081+Q13564; in the data active means inhibition above about 36%
# MBD2 inh: MBD2-methylated oligo binding inhibition | Q9UBB5 | TR-FRET, MBD2 binding to methylated oligonucleotide | inhibition, % at 4.4 µM | 370,000 tested, 0.31% active | AID 686964; in the data active means inhibition above about 13%
# IN multimer up: activates HIV-1 integrase multimerization in LEDGF counter-screen | activation, % at 7.7 µM | shares compounds with LEDGF integ inh | TR-FRET HIV-1 integrase multimerization, biochemical | 2,000 tested, 17% active; in the data active means activation above about 8.9%
# TR-FRET interf: counter-screen for LEDGF/p75 integration inhibitors: TR-FRET optical interference; shares compounds with LEDGF integ inh; TR-FRET optical interference counterscreen, HIV-1 IN multimerization; inhibition, % at 7.7 µM; 2,000 tested, under 10 active; AID 1053135;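 active means inhibition above the mean over all tested compounds plus 3 SD, which no compound reached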;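 further: 0% = integrase with antibodies and DMSO and 100% = antibodies without integrase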
# IN-LEDGF confirm: confirmation of HIV-1 LEDGF/p75-dependent integration inhibitors; TR-FRET LEDGF/p75-dependent HIV-1 integration, biochemical; 2,000 tested, 36% active; inhibition, % at 3.7 µM; shares compounds with LEDGF integ inh; AID 1053136; in the data active means inhibition above about 14%
# * hit, by the source's call; i = inactive; · = no result given. In the library only some 3.1% were active in any assay of this set; here they are far more common.
SMILES,proKLK7 act,LEDGF integ inh,UHRF1 MBD2 ctr,Rin1 Abl inh,Neddyl block,MBD2 inh,IN multimer up,TR-FRET interf,IN-LEDGF confirm
Cc1ccccc1OCC(=O)OCC(=O)Nc1cc(C(F)(F)F)ccc1N1CCOCC1,0.0,16.9*,-0.7,0.1,i,-9.4,-0.6,3.3,-5.6
CCc1nc2ccc(C(=O)Nc3ccc(Cl)c(Cl)c3)cn2c1N(C)Cc1ccc(OC)cc1,-1.8,0.6,-1.2,-3.9,i,1.9,·,·,·
COc1cc(NC(=O)C2CCCCC2)c(OC)cc1NC(=O)c1ccccc1,0.9,3.1,-3.6,0.8,i,-6.0,·,·,·
O=C(NCCc1ccccc1O)c1cc2c(cc1[N+](=O)[O-])OCO2,-0.1,-2.4,2.1,4.3,i,5.2,·,·,·
O=C(CS(=O)(=O)Cc1ccccc1)Nc1ccc(Cl)cn1,-0.1,87.6*,0.0,-3.5,i,7.1,5.4,-19.0,2.0
Cc1cc2cc(CN(CC3CCCO3)C(=S)Nc3ccccc3)c(=O)[nH]c2cc1C (configuration not stated),0.8,-2.3,1.1,-3.1,i,2.2,·,·,·
O=C(Nc1nc(-c2ccccc2)c(-c2ccccc2)o1)c1ccc(F)cc1,-2.0,26.0*,1.1,-6.3,i,0.3,-0.1,0.4,18.4*
Cc1ncc([N+](=O)[O-])n1CC(=O)Nc1cc(Cl)ccc1Cl,-0.1,52.4*,2.5,-1.3,i,0.2,-0.7,3.4,-2.0
O=C(Nc1cc([N+](=O)[O-])ccc1Cl)c1cccnc1,-0.1,-5.0,-0.9,-1.6,i,4.9,·,·,·
CSc1nc2c([nH]1)c(=S)n(C)c(=O)n2C,1.0,25.9*,-3.3,-4.2,i,-2.6,6.8,-24.1,-10.3
O=C(CCN1CCCCC1)NNC(=O)C12CC3CC(CC(C3)C1)C2,-0.1,88.8*,-2.1,2.9,i,-3.0,0.5,-2.5,6.0
O=c1c(-c2ccccc2)c(O)nc2ccccn12,0.1,-2.6,-1.5,4.9,i,1.3,·,·,·
CC(C)(C)CCN1CCC(CN2CCNC(=O)C2=O)CC1,0.0,4.0,-2.3,-2.0,i,3.1,·,·,·
Cc1cc2nc3n(c2cc1C)CC1CC(C(=O)NCc2ccco2)N(C)C31 (configuration not stated),0.8,26.8*,45.0*,-1.0,i,8.2,0.0,0.3,-8.1
COc1cccc(C2(O)CCN(C(=O)C(C)C)CC2)c1,-0.1,-1.8,-0.9,-2.9,i,0.6,·,·,·
O=C1C=C(N2CCCCC2)c2ccccc2C1=O,0.9,28.9*,-1.4,-1.5,i,-19.7,6.2,-21.8,67.2*
CCN(CCn1cccn1)Cc1c(C(=O)N2CCCCCCC2)nc2ccc(Cl)cn12,-0.4,26.8*,8.3,2.2,i,0.5,1.1,-5.8,-4.5
CCOc1ccc(C(=O)C[n+]2ccccc2C)cc1,-0.2,13.8*,1.8,-1.4,i,-2.8,-0.3,1.4,-3.0
CN(C)CCNC(=O)c1cccc(-c2cccc3nncn23)c1,0.9,55.0*,-1.0,0.7,·,-6.9,-0.7,3.5,0.7
COC(=O)CN1C(=O)[C@H]2[C@@H](/C=C/c3ccccc3)N3C(=O)CN(Cc4ccccc4)C(=O)[C@@]3(C)[C@H]2C1=O,0.7,81.2*,-2.4,4.2,i,0.8,0.3,-1.7,-17.2
Cc1ccccc1CNC(=O)Nc1ccc(Cl)cc1,-0.8,4.3,-3.4,-0.9,i,-4.9,·,·,·
COc1ccccc1CNC(=O)COc1cc(O)c2c(c1)OC(C)(C)CC2=O,-0.6,1.2,0.8,-0.6,i,1.0,·,·,·
O=c1c2[nH]c3ccc(F)cc3c2ncn1Cc1ccncc1,0.6,2.1,0.3,3.2,i,-4.4,·,·,·
Cc1c(O)c(CN2CCCCC2)cc2c1oc(=O)c1ccccc12,-0.2,-0.5,0.2,-3.1,i,5.3,·,·,·
CN1CC=C2C(C#N)=C(N)C(C#N)(C#N)[C@H](c3ccoc3)[C@H]2C1,·,·,·,-1.5,i,·,·,·,·
SMILES,proKLK7 act,LEDGF integ inh,UHRF1 MBD2 ctr,Rin1 Abl inh,Neddyl block,MBD2 inh,IN multimer up,TR-FRET interf,IN-LEDGF confirm
N#Cc1cc2c(=O)n3ccccc3nc2n(Cc2ccco2)c1=NC(=O)c1ccco1,0.3,30.1*,22.0*,-0.8,·,3.9,-0.3,1.7,5.1
COc1ccc(-n2c(=S)[nH]c3cc(C(=O)NCCCN4CCCC4=O)ccc3c2=O)c(OC)c1,0.2,-1.1,-1.1,0.1,i,-3.5,·,·,·
CCOc1ccc(S(=O)(=O)/N=C(/Nc2ccc(C)c(S(=O)(=O)N3CCOCC3)c2)c2ccccc2)cc1,-0.4,-0.1,-1.4,-1.9,i,-4.3,·,·,·
CN(CCc1ccccc1)C(=O)c1ccc(NC(=O)Cc2ccc([N+](=O)[O-])cc2)cc1,0.7,-0.9,1.3,2.7,i,3.0,·,·,·
CCOC(=O)C(C(=O)N(C)Cc1ccccc1)C1CCCCC1 (configuration not stated),0.1,2.3,-1.2,-0.2,i,5.1,·,·,·
COC1=C[C@H](C(=O)NCc2ccc(Br)cc2)[C@H](C)[C@@H](c2ccccc2)CC1=O,0.2,21.9*,1.6,·,·,0.8,0.3,-1.3,-9.8
C#CCN(Cc1ccco1)C(=O)c1ccc(OC2CCN(Cc3ccccn3)CC2)cc1,-0.2,-5.6,0.6,1.2,i,-2.7,·,·,·
O=C(O)c1ccc(NC2=C/C(=N/S(=O)(=O)c3cccs3)c3ccccc3C2=O)cc1,-0.1,30.8*,2.9,-1.0,i,-14.5,9.1*,-32.4,75.1*
COc1ccc(NS(=O)(=O)c2cccc(C(=O)N3CCC3)c2)cc1,0.0,-2.4,-1.2,1.2,i,-0.2,·,·,·
c1coc(-c2ccnc3nc(-n4cccc4)nn23)c1,-0.1,17.0*,-6.0,-0.9,i,6.4,1.1,-5.4,7.8
CCOC(=O)c1c(N)sc(=S)c2c1CCC2,0.1,34.4*,15.6,4.1,i,4.0,0.6,-2.8,32.1*
O=[N+]([O-])c1c(NCCCO)cc(SCc2ccco2)c2nonc12,-0.4,38.1*,34.5*,-5.8,i,7.2,4.5,-22.7,1.0
O=C(Cc1ccc(Br)cc1)NNC(=O)c1cccs1,-0.3,13.7*,-2.3,1.4,i,2.7,-0.1,0.5,0.4
CNS(=O)(=O)/C=C/c1ccccc1CCNC(=O)OC(C)(C)C,0.2,5.3,-0.5,·,·,-2.3,·,·,·
